In the supplement of paper PMC10127200:
Where a name gives a salt, the structure may show the parent alone.

Tests used:
Assay in all cases: Euclidean distance of Cell Painting phenotypic profile (signed KS, 77 features) to DMSO centroid (dimensionless distance); 5 or 10 uM (library dependent); higher = stronger phenotypic change vs DMSO (phenoactivity)
Details in all cases: 48 h
786-O = system: 786-O
How it was run: (§1)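 Five cancer lines, together with a healthy fibroblast line, received library compounds for 48 h at a library-dependent 10 or 5 uM and 0.1% DMSO final. Harmony then derived 77 features from confocal 20X images (9 fields/well) of the stained cells, scoring each as a signed Kolmogorov-Smirnov statistic against same-plate vehicle wells. After plate-position correction, correlation weighting and replicate averaging at the top dose, phenoactivity was taken as each profile's Euclidean distance to the median vehicle profile.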

A549 = system: A549
How it was run: as §1

DU145 = system: DU145
How it was run: as §1

FB = system: FB
How it was run: as §1

HEPG2 = system: HEPG2
How it was run: as §1

OVCAR4 = system: OVCAR4
How it was run: as §1

Compound | Euclidean distance (786-O) | Euclidean distance (A549) | Euclidean distance (DU145) | Euclidean distance (FB) | Euclidean distance (HEPG2) | Euclidean distance (OVCAR4)
CCCNC(C)C(=O)Nc1ccccc1C (centres undefined) [Prilocaine] | 1.25 | 0.85 | 0.708 | 1.93 | 0.648 | 0.974
CN(C[C@@H]1COCCO1)S(=O)(=O)Nc1ccc2ccc3ncc(-c4cnn(C)c4)cc3c(=O)c2c1 | 1 | 0.895 | 1.01 | 3.07 | 0.888 | 1
COc1cc([C@@H]2c3cc4c(cc3[C@@H](O[C@@H]3O[C@@H]5CO[C@@H](C)O[C@H]5[C@H](O)[C@H]3O)[C@H]3COC(=O)[C@H]23)OCO4)cc(OC)c1O [Etoposide] | 4.29 | 2.57 | 3.62 | 3.88 | 4.18 | 3.21
CC1=CC(=O)c2ccccc2C1=O [Menadione] | 1.12 | 0.782 | 0.587 | 1.16 | 0.759 | 2.12
O=C(O)CNC(=O)c1ncc(-c2cccc(Cl)c2)cc1O [Vadadustat] | 1.08 | 1.97 | 2.71 | 1.67 | 0.8 | 2.35
O=C1NC(=O)/C(=C/c2cccc(C(F)(F)F)c2)S1 | 1.83 | 1.41 | 0.82 | 1.49 | 0.755 | 0.797
O=C(c1ccc(Nc2nccc(-c3cc4ccccc4s3)n2)cc1)N1CCC(N2CCCC2)CC1 [IKK-16 (IKK Inhibitor VII)] | 3.91 | 4.2 | 3.04 | 4.35 | 4.29 | 4.4
CC(C)[C@@H](C)/C=C/[C@@H](C)[C@H]1CC[C@H]2C3=CC=C4C[C@@H](O)CC[C@]4(C)[C@H]3CC[C@]12C [Ergosterol] | 1.2 | 1.36 | 1.1 | 0.707 | 0.946 | 1.17
Nc1nc(NC2CC2)c2ncn([C@H]3C=C[C@@H](CO)C3)c2n1 [Abacavir] | 1.46 | 0.752 | 1.02 | 1.21 | 0.494 | 1.25
CCCCN1CCCC[C@H]1C(=O)Nc1c(C)cccc1C [Levobupivacaine HCl] | 1.01 | 1.33 | 0.6 | 0.871 | 0.852 | 1.49
CCn1cc(-c2ccnc3[nH]c(-c4cccc(CN(C)C)c4)cc23)c(-c2ccc(NC(=O)N(C)C)cc2)n1 | 2.56 | 2.73 | 2.29 | 3.38 | 2.7 | 2.8
Cc1noc(NS(=O)(=O)c2ccc(N)cc2)c1C [Sulfisoxazole] | 1.32 | 0.853 | 1.02 | 0.984 | 0.555 | 1.26
COc1ccc([C@]2(C#N)CC[C@@H](C(=O)O)CC2)cc1OC1CCCC1 [Cilomilast] | 1.31 | 0.842 | 1.35 | 1.14 | 1.3 | 1.53
CC(C)=CCOc1ccc(/C=C/C(=O)c2ccc(OCC=C(C)C)cc2OCC(=O)O)cc1 [Sofalcone] | 1.25 | 1.09 | 0.847 | 1.01 | 0.922 | 1.08
Cc1cc(NS(=O)(=O)c2ccc(N)cc2)no1 [Sulfamethoxazole sodium] | 1.09 | 0.64 | 1.01 | 0.902 | 0.561 | 1.28
NC1=N[C@@]2(c3cc(NC(=O)c4ccc(F)cn4)ccc3F)COC[C@H]2CS1 | 1.08 | 1.29 | 1.47 | 1.04 | 0.861 | 1.05
COc1ccccc1OCCNCC(O)COc1cccc2[nH]c3ccccc3c12 (centres undefined) [Carvedilol] | 1.59 | 1.04 | 1.42 | 1.64 | 2.22 | 1.86
O=P(O)(O)OC(Cn1cncn1)(Cn1cncn1)c1ccc(F)cc1F [Fosfluconazole] | 1.39 | 0.635 | 1.39 | 0.872 | 0.852 | 1.23
O=C1CCCC(=O)C1C(=O)c1ccc(C(F)(F)F)cc1[N+](=O)[O-] [Nitisinone] | 1.12 | 0.58 | 1.2 | 1 | 0.455 | 1.09
N[C@@H](Cc1c[nH]c2ccc(O)cc12)C(=O)O [5-hydroxytryptophan (5-HTP)] | 1.11 | 0.965 | 0.903 | 0.927 | 0.404 | 0.744

Compound | Euclidean distance (786-O) | Euclidean distance (A549) | Euclidean distance (DU145) | Euclidean distance (FB) | Euclidean distance (HEPG2) | Euclidean distance (OVCAR4)
CC(C)N1CCN(c2ccc(Nc3ncc4cc5n(c4n3)C3(CCCCC3)CNC5=O)nc2)CC1 | 3.19 | 1.63 | 2.41 | 3.71 | 2.1 | 2.34
Cc1ccc2c(Cl)cc(Cl)c(O)c2n1 [Chlorquinaldol] | 2.59 | 2.3 | 1.54 | 2.53 | 2.09 | 2.94
NC(=O)/N=N/C(N)=O [Azodicarbonamide] | 1.07 | 0.533 | 1.15 | 0.879 | 1.28 | 1.14
Cc1ccccc1OCC(O)CO (centres undefined) [Mephenesin] | 0.824 | 0.804 | 0.895 | 1.13 | 0.549 | 1.86
CCCSc1nc(N[C@@H]2C[C@H]2c2ccc(F)c(F)c2)c2nnn([C@@H]3C[C@H](OCCO)[C@@H](O)[C@H]3O)c2n1 [Ticagrelor] | 0.66 | 1.41 | 1.07 | 0.885 | 0.977 | 1.37
CC(=O)OCC1=C(C(=O)O)N2C(=O)[C@@H](NC(=O)Cc3cccs3)[C@H]2SC1 [Cephalothin] | 1.38 | 0.786 | 0.824 | 1.24 | 1.28 | 1.23
CC[C@H]1OC(=O)C[C@@H](O)[C@H](C)[C@@H](O[C@@H]2O[C@H](C)[C@@H](O[C@H]3C[C@@](C)(O)[C@@H](O)[C@H](C)O3)[C@H](N(C)C)[C@H]2O)[C@@H](CC=O)C[C@@H](C)C(=O)/C=C/C(C)=C/[C@@H]1CO[C@@H]1O[C@H](C)[C@@H](O)[C@@H](OC)[C@H]1OC [Tylosin] | 0.535 | 1.08 | 0.612 | 0.794 | 0.42 | 0.917
CC1(C)CNc2cc(NC(=O)c3cccnc3NCc3ccncc3)ccc21 [Motesanib Diphosphate (AMG-706)] | 1.29 | 1.76 | 1.48 | 1.96 | 1.27 | 1.37
Cc1ccc(-c2ccc(C)cn2)nc1 [Abametapir] | 1.7 | 1.07 | 0.964 | 1.34 | 1.61 | 0.964
CO[C@H]1/C=C/O[C@@]2(C)Oc3c(C)c(O)c4c(O)c(c5c(nc6cc(C)ccn65)c4c3C2=O)NC(=O)/C(C)=C\C=C\[C@H](C)[C@H](O)[C@@H](C)[C@@H](O)[C@@H](C)[C@H](OC(C)=O)[C@@H]1C [Rifaximin] | 1.35 | 0.671 | 0.886 | 1 | 1.9 | 1.06
COc1cc2ncnc(Sc3nnc(C)s3)c2cc1OC | 1.26 | 1.44 | 0.977 | 1.09 | 2.45 | 1.9
CCc1cc(Nc2nccc(-c3c(-c4ccc(OC)c(C(=O)Nc5c(F)cccc5F)c4)nc4ccccn34)n2)c(OC)cc1N1CCC(N2CCN(S(C)(=O)=O)CC2)CC1 | 1.24 | 1.6 | 1.12 | 0.954 | 1.11 | 1.26
Nc1ccc(C(=O)O)c(O)c1 [4-Aminosalicylic acid] | 0.634 | 0.798 | 2.33 | 0.835 | 0.517 | 0.799
CN(C)Cc1c(C(=O)NCCOc2ccc(C(=O)NO)cc2)oc2ccccc12 | 2.9 | 4.31 | 3.96 | 3.8 | 4.14 | 3.47
O=C(O)c1cn(C2CC2)c2cc(N3CCNCC3)c(F)cc2c1=O [Ciprofloxacin hydrochloride hydrate] | 1.39 | 0.835 | 0.784 | 1.29 | 0.735 | 1.87
O=NN(CCCl)C(=O)NC1CCCCC1 [Lomustine] | 0.894 | 0.833 | 0.869 | 1.05 | 0.457 | 1
CO[C@@H]1[C@@H](OC(N)=O)[C@@H](O)[C@H](Oc2ccc3c(O)c(NC(=O)c4ccc(O)c(CC=C(C)C)c4)c(=O)oc3c2C)OC1(C)C [Novobiocin Sodium] | 0.865 | 0.868 | 0.814 | 1.04 | 0.385 | 1.19
NC(=O)Cc1cccc(C(=O)c2ccccc2)c1N [Nepafenac] | 1.03 | 1.31 | 2.96 | 1.25 | 1.14 | 0.874
Nc1cc(Cl)c(N=C2NCCN2)c(Cl)c1 [Apraclonidine HCl] | 0.986 | 1.57 | 0.828 | 1.25 | 0.638 | 2
